# According to PubChem BioAssay AID485341 (National Center for Advancing Translational Sciences (NCATS), 2010):
# The whole screen tested about 330,000 compounds, of which about 1,700 (0.52%) were called active. This excerpt belongs to a sample that is enriched for actives. Values without a mark were called inactive. The call rests on the fitted dose curve; in most records, active means well fitted inhibition curve with a large enough effect; inconclusive means small, poorly fitted or top-dose-only effect; inactive means no such curve, though single readings can be large or run the other way.
# Molecular target: Beta-lactamase (Escherichia coli (strain K12)) (UniProt P00811)
# Assay: qHTS Inhibitors of AmpC Beta-Lactamase (assay without detergent); further: nearly all actives have a fitted effect of over 20% in size
# Conditions: AmpC nitrocefin hydrolysis, absorbance 480 nm, 0.0001% Triton; series mostly up to 57.1 µM; activity change, negative = inhibition: at the top concentration
# Description: NIH Molecular Libraries Probe Production Network [MLPCN] NIH Chemical Genomics Center [NCGC] Assay Provider: Professor Brian Shoichet, UCSF Assay Overview: This aggregation profiling approach exploits the sensitivity of aggregate formation to detergent. Inhibition of b-lactamase is measured in the presence and absence of 0.01% Triton X-100. This particular assay had the prescence of 0.01% Triton X-100. See Pubchem assay "Promiscuous and Specific Inhibitors of AmpC Beta-Lactamase (assay without detergent)" for related screen. Compounds that inhibit only in the absence of detergent are considered likely promiscuous aggregators. A screen of 1,030 compounds was performed in Brian Shoichet's lab in 96-well format. AmpC activity was measured by following the absorbance at 480 nm. Nitrocefin is a chromogenic substrate: while nitrocefin is yellow (lmax 390 nm), the product of its hydrolysis is red (lmax 486 nm, 17,000 M-1). AmpC beta lactamase was provided by Shoichet Lab, UCSF.
# Buffer: 20 mM phosphate buffer, pH 7.0 Triton X-100: No Detergent screen: 0.0001%, Detergent screen: 0.01%. Reagents/Controls: Buffer in columns 3 and 4 as negative control (no enzyme). 5.3 nM AmpC in columns 1, 2, 5-48. Titration of UCSF compound 9 control (from 10 mM, then 1:2) pin-transferred to column 2. Column 1 is neutral (100% activity). Assay Steps: Six uL of reagents were dispensed to 1536-well Greiner black clear bottom plates. Compounds and controls (23 nL) were transferred via Kalypsys PinTool. The plates were incubated for 15 min at room temperature, and then 2 uL of 800 uM solution of nitrocefin was added to start the reaction. The plates were immediately transferred to and read every 20 seconds for 4 min on ViewLux (Perkin-Elmer) High-throughput CCD imager using 480 nm absorbance protocol. During dispense, reagent bottles were kept submerged into 4 deg C water bath. Keywords: NIH Roadmap, MLSCN, MLI, MLSMR, qHTS, NCGC, AmpC Beta-Lactamase, Aggregation
# Potency means the concentration at half of the fitted maximal effect.
# Sequence of Beta-lactamase (Escherichia coli (strain K12)) (P00811 whole entry, looked up): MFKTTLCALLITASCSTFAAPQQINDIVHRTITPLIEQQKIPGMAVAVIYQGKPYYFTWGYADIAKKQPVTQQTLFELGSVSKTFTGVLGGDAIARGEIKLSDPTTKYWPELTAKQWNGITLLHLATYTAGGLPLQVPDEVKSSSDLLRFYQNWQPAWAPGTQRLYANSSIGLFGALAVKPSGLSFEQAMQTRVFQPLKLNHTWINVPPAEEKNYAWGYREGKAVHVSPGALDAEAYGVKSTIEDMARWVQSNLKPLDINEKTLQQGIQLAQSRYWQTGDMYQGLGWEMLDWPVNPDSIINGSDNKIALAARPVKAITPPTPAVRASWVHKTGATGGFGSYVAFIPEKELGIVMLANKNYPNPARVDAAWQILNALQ
SMILES,"activity change, negative = inhibition [%]",Potency
CC(C)N(c1ccccc1)c1ncnc(NCCC(=O)O)c1[N+](=O)[O-],–,0.316 µM (active)
Cc1ccc(C(C[N+](=O)[O-])c2c(C)cc3ccccn23)cc1 (stereo unspecified),–,22.4 µM (active)
COc1cccc(NC(=S)N(CCc2c(C)[nH]c3ccccc23)Cc2ccco2)c1,-26.2,–
Cc1ccc(NC2=C(Cl)C(=O)OC2OC(=O)c2ccccc2C)cc1 (stereo unspecified),–,3.98 µM (active)
Cc1ccc(C(=O)NNC(=O)c2cc3cc4ccccc4nc3s2)cc1,–,22.4 µM (active)
O=C(CC1CCCCC1)NCc1ccco1,-0.34,–
CN(C)/N=C/c1cc(Cl)cc([N+](=O)[O-])c1O,-14.3,–
CCOC(=O)N1CCN(C(=O)CSc2nc(C)nc3c2c(=O)n(C)c(=O)n3C)CC1,-9.25,–
COc1ccccc1CNC(=O)C1CCCN(S(=O)(=O)c2cccc3cccnc23)C1 (stereo unspecified),–,22.4 µM (active)
Cc1ccccc1Nc1nnc(SCC(=O)c2cc3ccccc3o2)s1,-49.2,–
O=C(NC1CCCCC1)c1cc(C2CC2)on1,-16.9,–
COC(=O)C(C)NC(=O)COc1ccc2ccccc2c1 (stereo unspecified),-18.4,–
Cc1ccc(OCC(=O)NC(C)c2ccccc2)c([N+](=O)[O-])n1 (stereo unspecified),7.38,–
O=S(=O)(c1cccc2nonc12)N1CCN(c2cccc(Cl)c2)CC1,-29.9,–
CC(OC(=O)CCCOc1ccccc1)C(=O)Nc1ccc(Cl)cn1 (stereo unspecified),-29.5,–
N#C/C(=C(/O)COC(=O)COc1ccc(Cl)cc1)c1nc2ccccc2[nH]1,–,11.2 µM (active)
OCCNCCOc1ccc(Cl)c(Cl)c1,-15.5,–
CCCc1nc(SCC(=O)N2CCCC2)c2c(=O)n(C)c(=O)n(C)c2n1,49.1,–
CCOP(=O)(OCC)C(Nc1ccc([N+](=O)[O-])cc1)c1ccc(Cl)cc1 (stereo unspecified),83.3,–
CCOc1ccc(-n2cnc3c(=O)[nH]c(N)nc32)cc1,-18.8,–
COc1ccc(C(C#N)Nc2ccccc2C)cc1 (stereo unspecified),12.4,–
COc1ccc(C(=O)CC(=O)C(=O)Nc2cc([N+](=O)[O-])ccc2OC)cc1,-18.2,–
Cc1ccc(C(C)NC(=O)Cn2nc(C)c([N+](=O)[O-])c2C)cc1 (stereo unspecified),-16.3,–
S=C(NCCC1=CCCCC1)Nc1ccccc1,-29.9,–
O=[N+]([O-])c1cc(Cl)cc(/C=N/NC(=S)Nc2cc(S(=O)(=O)N3CCOCC3)ccc2Cl)c1O,-46.8,–
COc1ccccc1C1SCCN1C(=O)c1ccc([N+](=O)[O-])cc1 (stereo unspecified),-44.7,–

SMILES,"activity change, negative = inhibition [%]",Potency
C=CCN(CC=C)S(=O)(=O)c1ccc(C(=O)Nc2nc3c(s2)CCc2ccccc2-3)cc1,–,8.91 µM (active)
CC(=O)C1C(c2ccc(Cl)cc2)NC(=O)NC1(O)C(F)(F)F (stereo unspecified),–,44.7 µM (active)
Cc1ccc(NC(=O)CCNC(=O)c2ccc([N+](=O)[O-])cc2)cc1S(=O)(=O)N1CCOCC1,-16.7,–
Cc1[nH]c2ccccc2c1CCN(Cc1cccs1)C(=S)NC(C)(C)C,-0.689,–
COc1ccc(CC2c3cc(OC)c(OC)cc3CC[N+]2(C)CCC(=O)OCCCCCOC(=O)CC[N+]2(C)CCc3cc(OC)c(OC)cc3C2Cc2ccc(OC)c(OC)c2)cc1OC (stereo unspecified),145,–
Cc1ccc2c(c1)c1ncnc(N3CCc4ccccc4C3)c1n2C,1.78,–
CC(C)N(C(=O)CSc1nnc(NC2CC2)s1)c1ccccc1,-17.1,–
Cc1cc(C)n(-c2ccc3nncn3n2)n1,-5.01,–
CCN(CC)C(=O)C1CCC(C)(C(=O)O)C1(C)C (stereo unspecified),-16.7,–
CC(=O)c1ccccc1NC(=O)CC1(CC(=O)O)CCCCC1,-18.6,–
COc1ccc(C2N3CC(C)(C)CN23)cc1 (stereo unspecified),-13.2,–
Nn1c(Cc2cccc3ccccc23)nnc1SCC(=O)N1CC(=O)Nc2ccccc21,13.7,–
CN1CCN(Cc2nc3c(c(=O)n(C)c(=O)n3C)n2Cc2cccc3ccccc23)CC1,19.2,–
CSc1ccccc1NC(=O)c1cc(C2CC2)on1,-8.82,–
O=C(CN1C(=O)/C(=C/c2ccccc2F)Sc2ccccc21)NCc1cccnc1,131,–
Cc1ccc(-c2csc3nnc(SCC(=O)NCc4ccco4)n23)cc1,–,0.316 µM (active)
O=C(CC(NS(=O)(=O)c1ccc(Cl)cc1)c1ccco1)NC1CCCC1 (stereo unspecified),-46.4,–
Nc1cc(C(F)(F)F)ccc1N1CCOCC1,-6.49,–
Cc1cc(C(=O)N/N=C/c2ccc(O)c([N+](=O)[O-])c2)c(C)n1-c1ccc(F)cc1,–,17.8 µM (active)
COc1ccccc1C(=O)Nc1ccc(OCc2nnc3c4ccccc4c(C)nn23)cc1,208,–
CCOC(=O)N1CCN(Cc2nc3c(c(=O)n(C)c(=O)n3C)n2Cc2ccccc2)CC1,-89.9,–
COc1cccc(OC)c1C(=O)Nc1c(C(=O)N2CCN(c3ccccn3)CC2)oc2ccccc12,100,–
Cc1cc2ccccc2n1CCC(=O)O,4.27,–
Cc1cccc(N2C(=O)SC(SC(=Nc3ccccc3)Nc3ccccc3)C2=O)c1 (stereo unspecified),-30.1,–
C=CCn1c(C2CC(=O)N(c3ccc(C)cc3)C2)nc2ccccc21 (stereo unspecified),8.29,–
